Source: PubChem BioAssay (NCATS)
Results filed as inconclusive are left out. Unmarked numbers belong to inactive results. Calls of active or inactive are those of the source. Calls follow the shape of the dose curve; as a rule, active = well fitted inhibition curve with a large enough effect; inconclusive = small, poorly fitted or top-dose-only effect; inactive = flat fitted curve, though single readings scatter.

Assay: P-glycoprotein substrates identified in KB-8-5-11 adenocarcinoma cell line, qHTS therapeutic library screen (AID 1346987); also: nearly all actives have a fitted effect of over 65% in size
Conditions: KB-8-5-11 (P-gp overexpressing) viability, CellTiter-Glo, 72 h; series mostly up to 44.5 µM; activity change, negative = cytotoxicity: at the top concentration
In short: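 KB-8-5-11, a colchicine-selected P-gp-overexpressing KB-3-1 subline, was grown without colchicine for the assay. Cells were seeded at 500 cells/well, dosed in concentration-response and incubated 72 h at 37 degree C, 5% CO2. Viability was read by CellTiter-Glo luminescence.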
% is scaled to controls: 0 for no effect and ±100 for the full control effect; potency is read from the fitted curve at half-maximal effect.

Row | SMILES | activity change, negative = cytotoxicity | Potency
1 | CC(C)Cc1ccc([C@@H](C)C(=O)NS(C)(=O)=O)cc1 | 2.04% | 
2 | Cn1c(=O)c2c(ncn2CCOC(=O)C(C)(C)Oc2ccc(Cl)cc2)n(C)c1=O |  | 18.4 µM (active)
3 | O=C1CC[C@@H](C(=O)N[C@H]2C[C@@H]2c2ccccc2)N1 | -22.5% | 
4 | OB(O)O | 11.5% | 
5 | [O-][N+](=Nc1ccccc1)c1ccccc1 | -0.387% | 
6 | CC[C@H]1NC(=O)[C@@H](NC(=O)c2ncccc2O)[C@@H](C)OC(=O)[C@H](c2ccccc2)NC(=O)[C@@H]2CC(=O)CCN2C(=O)[C@H](Cc2ccccc2)N(C)C(=O)[C@@H]2CCCN2C1=O | -1.09% | 
7 | CCCCCCCCCCCCCCCC(=O)OC[C@H](COP(=O)([O-])OCC[N+](C)(C)C)OC(=O)CCCCCCCCCCCCCCC | 2.06% | 
8 | CC1(C)S[C@@H]2[C@H](N3C(=O)C(c4ccccc4)NC3(C)C)C(=O)N2[C@H]1C(=O)O (stereo not given in full) | -12.9% | 
9 | O=P(O)(O)O | 16.9% | 
10 | COC1=C(OC)C(=O)C(C/C=C(\C)CC/C=C(\C)CC/C=C(\C)CC/C=C(\C)CC/C=C(\C)CC/C=C(\C)CC/C=C(\C)CC/C=C(\C)CC/C=C(\C)CCC=C(C)C)=C(C)C1=O | 17.8% | 
11 | Cc1ncc(C[n+]2csc(CCOP(=O)(O)OP(=O)(O)O)c2C)c(N)n1 | -0.626% | 
12 | CCCCC[C@H](O)/C=C/[C@H]1[C@H](O)CC(=O)[C@@H]1CCCCCCC(=O)O | -23.2% [at 17.3 µM] | 
13 | OC[C@H]1O[C@@](CO)(O[C@H]2O[C@H](CO)[C@@H](O)[C@H](O)[C@H]2O)[C@@H](O)[C@@H]1O | -4.04% | 
14 | CCOC(=S)SSC(=S)OCC | 17.3% | 
15 | COc1ccc(/C=C/C(=O)O)cc1 | -4.91% | 
16 | CNC(=O)C[C@@H](N)C(=O)N[C@@H](C(=O)N[C@@H]1C(=O)N2[C@@H]1SC(C)(C)[C@@H]2C(=O)O)c1ccc(O)cc1 | -5.48% | 
17 | CC(O)[C@@H]1NC(=O)[C@H](Cc2ccccc2)NC(=O)[C@H](C(C)O)NC(=O)[C@H](CCCCN)NC(=O)[C@H](Cc2c[nH]c3ccccc23)NC(=O)[C@H](Cc2ccccc2)NC(=O)[C@H](Cc2ccccc2)NC(=O)[C@H](CC(N)=O)NC(=O)[C@H](CCCCN)NC(=O)[C@@H](NC(=O)CNC(=O)[C@H](C)N)CSSC[C@@H](C(=O)O)NC(=O)[C@H](CO)NC1=O (stereo not given in full) | 3.42% | 
18 | CC[C@H]1OC(=O)[C@H](C)[C@@H](O[C@H]2C[C@@](C)(OC)[C@@H](O)[C@H](C)O2)C(C)[C@@H](O[C@@H]2O[C@H](C)C[C@H](N(C)C)[C@@H]2O)[C@](C)(OC)C[C@@H](C)C(=O)[C@H](C)[C@@H](O)[C@]1(C)O (stereo not given in full) | 0.959% | 
19 | Cc1ccccn1 | 6.6% | 
20 | C[C@H](CCC(=O)O)[C@H]1CC[C@H]2[C@@H]3CC[C@@H]4C[C@H](O)CC[C@]4(C)[C@H]3C[C@H](O)[C@]12C | -24.1% | 

Row | SMILES | activity change, negative = cytotoxicity | Potency
21 | NC(=O)[C@@H]1C[C@]2(NC(=O)NC2=O)c2cc(F)ccc2O1 | -9.68% | 
22 | CC(C)C[C@@H](NC(=O)[C@@H](O)[C@H](N)Cc1ccccc1)C(=O)O | 12% | 
23 | O=P(O)(O)OC[C@H]1O[C@](O)(COP(=O)(O)O)[C@@H](O)[C@@H]1O | -5.56% | 
24 | COC(=O)C(CN)c1c[nH]c2ccc(OC)cc12 (stereo not given) | -5.15% | 
25 | C[C@@](Cc1ccc(O)c(O)c1)(NN)C(=O)O | -3.59% | 
26 | CC(/C=C/C=C(\C)C(=O)O[C@@H]1O[C@H](CO[C@@H]2O[C@H](CO)[C@@H](O)[C@H](O)[C@H]2O)[C@@H](O)[C@H](O)[C@H]1O)=C\C=C\C=C(C)\C=C\C=C(/C)C(=O)O[C@@H]1O[C@H](CO[C@@H]2O[C@H](CO)[C@@H](O)[C@H](O)[C@H]2O)[C@@H](O)[C@H](O)[C@H]1O | 2.99% | 
27 | C[C@H](N)C(=O)N[C@@H](C)P(=O)(O)O | -2.5% | 
28 | C[C@@H](O)[C@H]1C(=O)N2C(C(=O)[O-])=C(SC3Cn4cnc[n+]4C3)[C@H](C)[C@H]12 (stereo not given in full) | -5.14% | 
29 | CS(=O)(=O)OCC(O)C(O)COS(C)(=O)=O (stereo not given) | -25.2% | 
30 | CC(C)OC(=O)Nc1ccc2nc(-c3cscn3)[nH]c2c1 |  | 4.61 µM (active)
31 | CC1CCCCN1CCCOC(=O)c1ccccc1 (stereo not given) | 26.2% | 
32 | CC1CC(O)CC(C)(C)C1 (stereo not given) | -11.1% | 
33 | CCc1cn([C@H]2C[C@H](O)[C@@H](CO)O2)c(=O)[nH]c1=O | 8.12% | 
34 | C#C[C@]1(O)CC[C@@H]2[C@H]3CCC4=CC(=O)CC[C@H]4[C@H]3C(=C)C[C@@]21CC | -26.9% | 
35 | NCCCC[C@H](N)C(=O)O | 1.04% | 
36 | CC(=O)N[C@@H]1C(O[C@H]2O[C@H](C(=O)O)C(O)[C@H](O)[C@H]2O)[C@H](O)[C@@H](CO)O[C@H]1O[C@@H]1C(C(=O)O)O[C@@H](O[C@H]2[C@H](O)[C@@H](CO)OC(O)[C@@H]2NC(C)=O)[C@H](O)[C@H]1O (stereo not given in full) | 1.3% | 
37 | CC(C)c1nc(N(C)S(C)(=O)=O)nc(-c2ccc(F)cc2)c1/C=C/C(O)CC(O)CC(=O)O (stereo not given) | 10.7% | 
38 | CCCOc1cc(N)ccc1C(=O)OCCN(CC)CC | -16.7% [at 17.3 µM] | 
39 | Nc1nc(NC2CC2)c2ncn([C@@H]3C=C[C@@H](CO)C3)c2n1 | -5.92% | 
40 | CC1=CCC2CC1C2(C)C (stereo not given) | -12.1% | 
